Compounds with a hit are over-represented: about 9% of the library has one in this group of screens.
ALDH1A1 inh = qHTS Assay for Inhibitors of Aldehyde Dehydrogenase 1 (ALDH1A1). Potency, µM (doses to about 75.3 µM), for the others: top-dose activity, negative = inhibition, most hits filed as inhibitors. Purified ALDH1A1, NADH fluorescence, propionaldehyde substrate. Aldehyde dehydrogenase 1A1 (Homo sapiens), P00352. 220,000 tested, 7.3% active;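 further: potency means the concentration at half of the fitted maximal effect; plate controls were no enzyme wells and a reference inhibitor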
Target sequence (P00352 whole entry, looked up): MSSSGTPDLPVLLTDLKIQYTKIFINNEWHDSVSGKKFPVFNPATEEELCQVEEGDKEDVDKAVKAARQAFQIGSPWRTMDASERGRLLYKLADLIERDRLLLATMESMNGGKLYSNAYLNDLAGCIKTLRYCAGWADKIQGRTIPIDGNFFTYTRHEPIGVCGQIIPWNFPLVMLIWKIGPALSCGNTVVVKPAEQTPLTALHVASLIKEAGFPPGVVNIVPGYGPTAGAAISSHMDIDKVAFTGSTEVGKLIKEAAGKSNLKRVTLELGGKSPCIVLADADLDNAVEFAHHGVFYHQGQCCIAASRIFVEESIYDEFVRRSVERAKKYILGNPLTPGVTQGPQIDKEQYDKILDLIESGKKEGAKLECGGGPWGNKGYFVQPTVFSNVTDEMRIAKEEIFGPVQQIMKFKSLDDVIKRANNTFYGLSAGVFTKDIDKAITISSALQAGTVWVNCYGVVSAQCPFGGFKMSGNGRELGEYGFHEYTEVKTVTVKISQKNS
IMPase cell inh = qHTS Assay for Identifying the Cell-Membrane Permeable IMPase Inhibitors. inhibition (IP1 accumulation), % at 46.1 µM. 120,000 tested, under 10 active. Inositol monophosphatase 1 (Rattus norvegicus), P97697. CHO-M1 cells, IP1 accumulation, HTRF TR-FRET ratio; active means well fitted curve in the direction sought with a large enough effect in the signal ratio, not every such curve was filed as active; inconclusive means small, poorly fitted or top-dose-only effect, or a change in a side signal; inactive means no such curve, though single readings can be large or run the other way; the % refers to the signal ratio;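 further: cells stimulated with carbachol in lithium chloride buffer; plate controls were DMSO basal wells for no effect and reference inhibitor wells for full effect; higher means more IMPase inhibition seen as more IP1 and lower FRET ratio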
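Cellular IMPase inhibition is scored as a rise in cytosolic IP1, detected by competitive TR-FRET between d2-labelled IP1 and a europium anti-IP1 antibody. M1-expressing CHO cells were stimulated with carbachol for 30 min at 37C, with lithium (50 mM LiCl) present in the buffer.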
HPGD inh = qHTS Assay for Inhibitors of HPGD (15-Hydroxyprostaglandin Dehydrogenase); 15-hydroxyprostaglandin dehydrogenase [NAD(+)] (Homo sapiens), P15428; purified HPGD, NADH fluorescence kinetic, PGE2 substrate; Potency, µM, without a hit: top-dose activity change, negative = inhibition, most hits filed as inhibitors; 150,000 tested, 4.3% active; AID 894, 2007; further: potency means the concentration at half of the fitted maximal effect
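20 nM HPGD preincubated 15 min at room temperature with compound in 50 mM Tris-HCl pH 8, 0.01% Tween 20. Started with 1 mM NAD+ and 30 uM prostaglandin E2; NADH fluorescence (360/450 nm) read 5 times over 30-s intervals, last minus first.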
* hit, by the source's call; ? = inconclusive; nt = not tested or not shown; [ ] = dose if it differs, or a comment. Unless noted, the call rests on the fitted dose curve; in most records, active means well fitted inhibition curve with a large enough effect (not every such curve was filed as active); inconclusive means small, poorly fitted or top-dose-only effect, or another doubt; inactive means no such curve, though single readings can be large or run the other way. Unless noted, on the % scale 0 is the no-effect control and ±100 the full control effect.

SMILES	ALDH1A1 inh	IMPase cell inh	HPGD inh
CCOc1ccc(OCC)c(NC(=O)CN2CCN(c3cccc(C)c3)CC2)c1	?	?	-0.4%
CCOc1ccccc1N1CCN(Cc2c(C)n(C)n(-c3ccccc3)c2=O)CC1	4.6%	nt	nt
CC1CCN(c2c(NCC3CCC(C(=O)NCc4ccccc4Cl)CC3)c(=O)c2=O)CC1 (centres undefined)	0.5%	nt	15.8µM*
CCC(=O)c1ccc(N2CCN(C(=O)c3ccccc3F)CC2)c(F)c1	14.1µM*	nt	nt
Cc1c(C(=O)O)cccc1-n1c(C)cc(C=O)c1C	22.4µM*	nt	nt
CN(Cc1ccccc1)C(=O)CCC(=O)N(C)Cc1ccccc1	-3.1%	-6.1	-9.4%
COc1cc2c(cc1NC(=O)CSc1ccccn1)oc1ccccc12	6.9%	5.2	-3.0%
CCCCO	10.3%	nt	-8.0%
Cc1ccccc1CSCC(=O)NCCSc1ccccn1	-5.1%	nt	nt
CCc1ccccc1NC(=S)N(CCN1CCOCC1)Cc1ccccc1F	0.6%	nt	nt
CC(=O)Nc1c(C#N)c(C(C)(C)C)cn1C	-2.5%	?	0.1%
Cc1ccc(S(=O)(=O)N(CC(=O)O)c2ccc(Cl)c(C(F)(F)F)c2)cc1	-2.8%	nt	nt
Oc1ccc(/C=N/N2CCOCC2)c(O)c1O	7.08µM*	nt	nt
COc1ccc(C(=O)/C=C/Nc2ccc([N+](=O)[O-])cc2)cc1	39.8µM*	nt	-19.5%
CC(N)=NCCCC(N)C(=O)O (centres undefined)	-2.1%	nt	3.1%
Cc1nc(N2CCN(Cc3ccccc3)CC2)nc2c1C(=O)CC(c1ccco1)C2 (centres undefined)	22.4µM*	20.5	-18.4%
COc1ccc(NC2CCN(C3CC(=O)N(c4ccc(F)c(Cl)c4)C3=O)CC2)cc1 (centres undefined)	1.12µM*	-2.7	?
CO[C@H]1COC(=O)[C@H](C)NC(=O)C/C=C\[C@@H](C)[C@H](OC)COC(=O)[C@@H](OCc2ccccc2)/C=C\[C@@H]1C	5.3%[13.5 µM]	nt	nt
COc1ccc(-c2nc3cnc(Nc4ccccc4)nc3n(CCC#N)c2=O)cc1	-0.5%	nt	-3.4%
CSc1nnc(-c2cc3ccccc3cc2O)n1C	?	7.1	nt
O=[N+]([O-])c1nn(-c2ccc3c(c2)OCCO3)n(O)c1=NCc1ccc(F)cc1Cl	-0.9%	nt	nt
O=C(CN1C(=O)/C(=C/c2ccccc2F)Sc2ccccc21)N1CCN(c2ccccn2)CC1	5.7%	nt	nt
O=C(CCc1ccc(S(=O)(=O)NC2CCCCC2)cc1)NCc1ccccn1	-4.7%	nt	nt
c1ccc(-n2nnc3cnccc32)cc1	1.26µM*	-5.8	-28.4%
CCC(=O)OCC(=O)Nc1cc([N+](=O)[O-])ccc1OC	-2.4%	nt	nt
SMILES	ALDH1A1 inh	IMPase cell inh	HPGD inh
O=C(c1cccs1)N1CCN(S(=O)(=O)c2ccc(F)cc2)CC1	-3.7%	nt	nt
CC1(C)CC(=O)C(C=NCCN2CCNCC2)=C(O)C1	-3.4%	nt	nt
COc1cc(N=c2ssnc2Cl)c(OC)cc1Cl	1.58µM*	8.7	3.55µM*
COC(=O)c1ccc(CNC(=O)COC(=O)C2CCC(C(C)(C)C)CC2)cc1 (centres undefined)	?	nt	-9.9%
O=C(/C=C/c1ccc(Br)o1)Nc1nccs1	22.4µM*	nt	nt
CCC(=O)c1ccc(OCC(=O)O)cc1	1.2%	-5.0	-2.3%
COc1cccc(-n2nnc3c(=O)n(CC(=O)N4CCCc5ccccc54)cnc32)c1	?	0.1	22.4µM*
CCN1C(=O)CSc2ccc(C(=O)NCc3ccccc3OC)cc21	10µM*	9.8	-14.9%
CCCCCC(=O)Nc1ccc(N2CCN(CC)CC2)c(Cl)c1	0.9%	23.3	4.6%
CCOc1cc(/C=N/NC(=O)c2cc(-c3cccc(OC)c3)n[nH]2)ccc1O	?	nt	-25.5%
COC(=O)c1cc(=O)n(Cc2ccc3c(c2)OCO3)c(=Nc2ccc(F)cc2)s1	?	6.5	-4.7%
COc1ccccc1N1CCN(C(=O)c2ccc(CN3CCc4ccccc4C3)cc2)CC1	-3.1%	-3.9	-6.3%
COC1=CC(C)C2CC3OC(=O)CC4C(C)=C(OC)C(=O)C([C@]2(C)C1=O)[C@]34C (some centres undefined)	11.9%	nt	-7.5%
CCN(CC)S(=O)(=O)c1ccc(S(=O)(=O)N(CC(=O)Nc2ccccc2)Cc2ccco2)cc1	8.91µM*	4.3	-4.6%
S=c1[nH]nc(Nc2cccc(Cl)c2)s1	2.51µM*	nt	nt
Cc1ccc(Nc2nnc(-c3ccc(C)c(S(=O)(=O)N4CCOCC4)c3)c3ccccc23)cc1	nt	-15.7	nt
O=C(c1ccncc1)N1N=C(C2CCCCC2)CC1(O)C(F)(F)F (centres undefined)	0.7%	nt	nt
CCN(CC)C(=O)CCNS(=O)(=O)c1ccc(C)cc1	-5.7%	?	3.7%
CC(C(=O)OCC(=O)Nc1ccc2c(c1)OCO2)N1C(=O)c2ccccc2C1=O (centres undefined)	7.08µM*	9.0	-18.8%
Cc1ccc(C)c(Oc2coc3cc(OCC(=O)Nc4ccccc4C(C)C)ccc3c2=O)c1	0.0%	-0.8	-13.7%
O=C(NCc1ccc(Cl)cc1)C1CCN(S(=O)(=O)c2ccccc2)CC1	?	3.3	nt
COc1cccc(NC(=O)CSc2nc3ccccc3c(=O)n2Cc2cccs2)c1	?	nt	-7.0%
CNCc1ccccc1Sc1ccc(O)c(O)c1	0.562µM*	nt	17.8µM*
CS(=O)(=O)Nc1cccc(C2=NN(S(C)(=O)=O)C(c3ccc4c(c3)OCO4)C2)c1 (centres undefined)	-0.3%	nt	-10.7%
Cc1cc2nc(-c3ccc(NC(=O)c4ccc(OCC(C)C)cc4)cc3)oc2cc1C	nt	-13.5	nt
SMILES	ALDH1A1 inh	IMPase cell inh	HPGD inh
COc1ccc2c(Cl)c(C(N)=O)sc2c1	-0.8%	?	-12.7%
CCOC(=O)CC(C#N)c1c[nH]c2ccccc12 (centres undefined)	11.8%	10.7	-2.5%
O=C(NCc1cccs1)c1cnc2sccn2c1=O	?	-4.2	?
CCc1nnc(NS(=O)(=O)c2ccc(N/C=C/C(=O)c3ccc(C)cc3)cc2)s1	?	nt	17.8µM*
COc1ccc(Oc2ncc3ncc(=O)n(CCc4ccccc4)c3n2)cc1	0.891µM*	nt	-4.4%
Cc1cc(C)nc(SCc2cc(=O)c(OC(=O)c3cccc([N+](=O)[O-])c3)co2)n1	0.0562µM*	-8.6	-3.7%
Cc1ccc2c(c1)NCC(C(=O)NC1CCCCC1)O2 (centres undefined)	-7.7%	2.1	12.6µM*
COC(=O)c1ccc(N2CCN(S(=O)(=O)c3ccc(Br)cc3)CC2)c([N+](=O)[O-])c1	0.5%	24.1	-12.1%
CCC(=O)N1CCc2cc(Br)cc(S(=O)(=O)NCC3CCCN3CC)c21 (centres undefined)	-0.1%	24.8	2.9%
CCC(C)[C@H](NC(=O)NCC1CCCO1)C(=O)OC (some centres undefined)	9.1%	-1.5[1.84 µM]	-6.6%
CN(C(=O)c1ccc2c(=O)n3c(nc2c1)CCCCC3)c1ccccc1	5.9%	5.8	-15.4%
COc1ccc(C(=O)/C=C/N(C)C)cc1OC	-10.7%	0.1	-14.6%
O=C(c1ccco1)N1CCN(C(=O)c2ccc(COc3ccc4c(c3)CCC4)o2)CC1	28.2µM*	6.2	28.2µM*
CCCOc1ccc(-c2nn(-c3ccccc3)cc2C2NC(=O)NC(C)=C2C(=O)OC(C)C)cc1 (centres undefined)	nt	6.7	nt

Screening results deposited in PubChem BioAssay by National Center for Advancing Translational Sciences (NCATS).
